Records with an inconclusive call do not appear. A structure can be active in one record and inactive in another. Activity calls are given as the source filed them. Unless noted, calls come from the whole dose curve.
Tests used:
[1] = target: Cytochrome P450 3A4 (Homo sapiens) (UniProt P08684); assay: qHTS Assay for Activators of Cytochrome P450 3A4 (AID 885; active = well fitted curve in the direction sought with a large enough effect; an effect the other way counts as inactive or inconclusive; note: nearly all actives have a fitted effect of over 65% in size)
Sequence of Cytochrome P450 3A4 (Homo sapiens) (P08684 whole entry, looked up): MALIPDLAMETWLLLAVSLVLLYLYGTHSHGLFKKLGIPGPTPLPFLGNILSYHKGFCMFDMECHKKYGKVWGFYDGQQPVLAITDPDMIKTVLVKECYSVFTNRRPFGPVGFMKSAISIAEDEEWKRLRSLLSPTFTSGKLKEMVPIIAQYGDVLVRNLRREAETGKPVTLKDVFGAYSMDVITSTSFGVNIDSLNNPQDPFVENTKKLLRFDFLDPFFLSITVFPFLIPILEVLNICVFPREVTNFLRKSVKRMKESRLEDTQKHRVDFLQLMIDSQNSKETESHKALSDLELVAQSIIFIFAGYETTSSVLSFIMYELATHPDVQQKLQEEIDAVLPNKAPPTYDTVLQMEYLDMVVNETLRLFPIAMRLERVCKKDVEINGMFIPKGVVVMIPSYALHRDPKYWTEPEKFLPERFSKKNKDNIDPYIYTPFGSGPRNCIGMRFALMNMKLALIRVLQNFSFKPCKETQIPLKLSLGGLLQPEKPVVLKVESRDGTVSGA
Method in brief: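 Human CYP3A4 dealkylates Luciferin-PPXE to luciferin, which luciferase detection converts to light. Substrate was at its KM (25uM), buffer 200mM KPO4, reaction 60 min at RT.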

[2] = target: Peroxisome proliferator-activated receptor delta (Homo sapiens) (UniProt Q03181); assay: qHTS assay for small molecule agonists of peroxisome proliferator-activated receptor delta signaling (AID 588534);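 note: 0% = DMSO basal wells and 100% = positive control agonist at 10 µM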
Sequence of Peroxisome proliferator-activated receptor delta (Homo sapiens) (Q03181 whole entry, looked up): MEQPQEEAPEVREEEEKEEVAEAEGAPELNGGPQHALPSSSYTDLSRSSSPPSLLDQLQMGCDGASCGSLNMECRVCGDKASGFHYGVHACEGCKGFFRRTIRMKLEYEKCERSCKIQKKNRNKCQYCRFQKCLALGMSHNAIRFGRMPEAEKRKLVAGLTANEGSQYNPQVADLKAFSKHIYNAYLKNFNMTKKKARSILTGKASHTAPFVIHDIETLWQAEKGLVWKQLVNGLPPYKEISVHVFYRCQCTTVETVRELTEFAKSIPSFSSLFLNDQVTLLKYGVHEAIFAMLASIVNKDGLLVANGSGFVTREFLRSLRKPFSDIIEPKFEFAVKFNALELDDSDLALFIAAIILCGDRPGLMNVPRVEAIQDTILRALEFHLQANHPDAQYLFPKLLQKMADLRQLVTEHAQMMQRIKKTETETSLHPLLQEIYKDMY
Method in brief: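 Agonist-mode qHTS; reporter cells, 5 hrs 37 C pre-incubation; compound titration, 18 hrs 37 C; CCF4 dye, 2 hrs RT; fluorescence read. EC50/efficacy via Hill fit.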

[3] = qHTS assay for small molecule agonists of the antioxidant response element (ARE) signaling pathway (AID 651741; active = well fitted activation curve with a large enough effect in the signal ratio; the % refers to the signal ratio; note: potency is the fitted concentration of half-maximal effect; for activation: % of control where 0% means no effect)
Method in brief: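 Reporter: beta-lactamase under ARE, stably in HepG2. Exposure: 16 h, 37 C, compounds delivered in DMSO by pin tool after 5 h cell preincubation. Readout: FRET substrate fluorescence after 2 h at RT.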

[4] = qHTS assay for small molecule antagonists of peroxisome proliferator-activated receptor delta signaling (AID 588535; active = well fitted inhibition curve with a large enough effect in the signal ratio, with a control signal flat, not every such curve was filed as active; the % refers to the signal ratio;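 for max response: cells co-treated with a PPAR-delta agonist as stimulator during compound exposure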); settings: HEK293T PPARd-UAS-bla, beta-lactamase FRET ratio, 18 h; 460 nm channel
Method in brief: (§1)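 Inhibition of PPAR-delta response element-driven beta-lactamase expression is measured in HEK293T cells exposed to a compound titration series for 18 hrs at 37 C. Half-maximal inhibition comes from Hill equation fitting.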

[5] = target: Peroxisome proliferator-activated receptor delta (Homo sapiens) (UniProt Q03181); assay: as above
Method in brief: as §1

[6] = target: Peroxisome proliferator-activated receptor gamma (Homo sapiens) (UniProt P37231); assay: qHTS assay for small molecule agonists of peroxisome proliferator-activated receptor gamma signaling (AID 588536; active = well fitted curve in the direction sought with a large enough effect in the signal ratio, with a control signal flat, not every such curve was filed as active; the % refers to the signal ratio;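 note: 0% = DMSO basal wells and 100% = rosiglitazone at 2 µM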)
Sequence of Peroxisome proliferator-activated receptor gamma (Homo sapiens) (P37231 whole entry, looked up): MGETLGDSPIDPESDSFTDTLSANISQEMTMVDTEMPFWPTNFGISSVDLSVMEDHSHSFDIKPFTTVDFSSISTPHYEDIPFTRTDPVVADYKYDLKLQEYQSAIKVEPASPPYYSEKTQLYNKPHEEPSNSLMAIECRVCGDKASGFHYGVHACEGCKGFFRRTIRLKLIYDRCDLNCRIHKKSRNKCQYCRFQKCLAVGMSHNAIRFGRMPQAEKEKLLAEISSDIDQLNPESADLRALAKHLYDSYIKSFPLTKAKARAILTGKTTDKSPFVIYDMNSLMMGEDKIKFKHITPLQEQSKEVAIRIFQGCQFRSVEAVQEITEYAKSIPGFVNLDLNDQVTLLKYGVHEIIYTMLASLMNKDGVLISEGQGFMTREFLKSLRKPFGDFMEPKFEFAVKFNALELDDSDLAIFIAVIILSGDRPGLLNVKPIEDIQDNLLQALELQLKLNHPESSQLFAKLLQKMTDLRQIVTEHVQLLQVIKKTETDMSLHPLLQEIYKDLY
Method in brief: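 Cells were plated and held 6–6.5 h at 37 C, then compounds were added as a titration series. After a further 16 h, CCF4 dye was loaded for 2 h at room temperature and emission at 460/530 nm recorded.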

[7] = target: Vitamin D3 receptor (Homo sapiens) (UniProt P11473); assay: qHTS assay for small molecule antagonists of vitamin D receptor signaling (AID 588541);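 note: receptor activated by calcitriol during compound treatment; series mostly up to about 77 µM; % is set by controls: 0 for no effect and ±100 for the full control effect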
Sequence of Vitamin D3 receptor (Homo sapiens) (P11473 whole entry, looked up): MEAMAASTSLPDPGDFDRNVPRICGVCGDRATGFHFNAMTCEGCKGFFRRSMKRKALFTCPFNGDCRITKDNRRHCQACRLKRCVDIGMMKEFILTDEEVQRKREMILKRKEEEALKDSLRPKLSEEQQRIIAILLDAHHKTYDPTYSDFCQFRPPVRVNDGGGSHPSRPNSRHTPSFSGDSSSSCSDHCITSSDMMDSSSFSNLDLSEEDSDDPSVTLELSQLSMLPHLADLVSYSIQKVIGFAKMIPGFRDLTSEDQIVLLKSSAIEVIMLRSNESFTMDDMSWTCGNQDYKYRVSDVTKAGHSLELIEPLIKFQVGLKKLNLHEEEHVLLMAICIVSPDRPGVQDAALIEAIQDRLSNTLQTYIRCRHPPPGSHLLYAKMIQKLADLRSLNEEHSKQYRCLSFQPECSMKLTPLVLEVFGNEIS
Method in brief: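 VDR-UAS-bla HEK293T cells (2000/well, 2% charcoal-stripped FBS) were treated with titrated compounds plus 1-alpha,25-dihydroxyvitamin D3 (50 nM or 3 nM final) for 16 h at 37 C. CCF4 beta-lactamase fluorescence was read; Hill fits gave IC50.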

[8] = target: Vitamin D3 receptor (Homo sapiens) (UniProt P11473); assay: qHTS assay for small molecule agonists of vitamin D receptor signaling (AID 588543);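 note: 0% = DMSO basal and 100% = reference agonist control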
Method in brief: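 qHTS in agonist mode: compound titrations stimulate a VDR-driven β-lactamase reporter in HEK293T cells over 16 h at 37 °C. Response normalized to 50 nM 1α,25-dihydroxyvitamin D3 = 100%, DMSO = 0%; Hill fitting gives EC50 and maximal response.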

[9] = qHTS assay for small molecule agonists of retinoid X receptor alpha signaling (AID 588544); settings: HEK293T RXRa-UAS-bla, beta-lactamase reporter, 18 h; 530 nm emission;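 for activation: 0% = DMSO basal wells and 100% = reference agonist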
[10] = target: Retinoic acid receptor RXR-alpha (Homo sapiens) (UniProt P19793); assay: as above
Sequence of Retinoic acid receptor RXR-alpha (Homo sapiens) (P19793 whole entry, looked up): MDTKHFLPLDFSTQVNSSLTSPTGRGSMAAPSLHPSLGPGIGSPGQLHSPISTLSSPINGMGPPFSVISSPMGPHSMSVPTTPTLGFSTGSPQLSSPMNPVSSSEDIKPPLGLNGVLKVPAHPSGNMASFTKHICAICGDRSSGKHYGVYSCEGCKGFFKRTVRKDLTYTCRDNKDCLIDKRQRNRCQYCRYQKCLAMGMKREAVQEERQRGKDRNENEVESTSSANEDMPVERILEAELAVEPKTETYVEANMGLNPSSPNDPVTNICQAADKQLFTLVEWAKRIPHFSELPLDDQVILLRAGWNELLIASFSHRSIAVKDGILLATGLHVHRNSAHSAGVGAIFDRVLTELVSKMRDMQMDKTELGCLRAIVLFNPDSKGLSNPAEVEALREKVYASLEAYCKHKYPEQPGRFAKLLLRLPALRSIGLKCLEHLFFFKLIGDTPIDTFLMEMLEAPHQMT

[11] = target: Thyroid hormone receptor beta (Homo sapiens) (UniProt P10828); assay: qHTS assay for small molecule agonists of thyroid hormone receptor beta signaling (AID 588545)
Sequence of Thyroid hormone receptor beta (Homo sapiens) (P10828 whole entry, looked up): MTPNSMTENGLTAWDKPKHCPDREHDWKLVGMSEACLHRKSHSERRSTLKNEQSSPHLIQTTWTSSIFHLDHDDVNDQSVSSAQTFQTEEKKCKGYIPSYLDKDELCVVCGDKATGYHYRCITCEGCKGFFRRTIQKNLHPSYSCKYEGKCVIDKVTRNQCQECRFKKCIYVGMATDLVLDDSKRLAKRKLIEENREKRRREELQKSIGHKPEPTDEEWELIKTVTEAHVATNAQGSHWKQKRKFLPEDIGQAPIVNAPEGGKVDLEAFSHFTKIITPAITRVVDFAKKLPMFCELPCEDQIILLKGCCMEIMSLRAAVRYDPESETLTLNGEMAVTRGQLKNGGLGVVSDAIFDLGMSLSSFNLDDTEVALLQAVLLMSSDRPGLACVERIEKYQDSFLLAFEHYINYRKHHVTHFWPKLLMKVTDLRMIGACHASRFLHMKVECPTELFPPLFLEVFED
Method in brief: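 Cells (2500/well) were seeded, incubated 4 hrs at 37 C, dosed with a compound series, incubated 18 hrs, loaded with CCF4 dye for 2 hrs at RT, then read for fluorescence. Data were scaled between DMSO (0%) and 10 nM T3 (100%).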

[12] = qHTS assay for small molecule antagonists of retinoid X receptor alpha signaling (AID 588546; active = well fitted inhibition curve with a large enough effect in the signal ratio, with a control signal flat, not every such curve was filed as active; the % refers to the signal ratio;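 note: cells stimulated with 9-cis-retinoic acid as agonist; % is set by controls: 0 for no effect and ±100 for the full control effect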); settings: HEK293T RXRa-UAS-bla, beta-lactamase ratio, antagonist mode; measured here: W530 green channel, cytotoxicity proxy
Method in brief: (§2)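 Beta-lactamase reporter inhibition, read as CCF4 fluorescence ratio (ex 405, em 460/530 nm) after 2 h at RT. HEK293T UAS-bla cells, 2500/well, were stimulated with 9-cis-RA at 500 or 100 nM final alongside test compound for 18 h at 37 C.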

[13] = target: Retinoic acid receptor RXR-alpha (Homo sapiens) (UniProt P19793); assay: as above; settings: HEK293T RXRa-UAS-bla, beta-lactamase ratio, antagonist mode
Method in brief: as §2

[14] = target: Thyroid hormone receptor beta (Homo sapiens) (UniProt P10828); assay: qHTS assay for small molecule antagonists of thyroid hormone receptor beta signaling (AID 588547; active = well fitted inhibition curve with a large enough effect in the signal ratio, with a control signal flat, not every such curve was filed as active; the % refers to the signal ratio;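 note: cells stimulated with 0.4 nM T3 agonist during compound exposure; series mostly up to about 77 µM; % is set by controls: 0 for no effect and ±100 for the full control effect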); settings: TR-UAS-bla HEK293, beta-lactamase ratio, antagonist mode, 18 h
Method in brief: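 TR-UAS-bla GripTite HEK293 cells in 2% charcoal/dextran FBS medium were preincubated 4 h at 37 C, given compound (0.59 nM to 92 uM) plus 0.4 nM T3 (final) for 18 h, then CCF4 for 2 h at RT; Hill fit gave IC50.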

[15] = qHTS assay for small molecule activators of the p53 signaling pathway (AID 651743; active = well fitted activation curve with a large enough effect in the signal ratio, not every such curve was filed as active; the % refers to the signal ratio; note: series mostly up to about 92 µM; % of control where 0% means no effect); settings: HCT-116 p53RE-bla, beta-lactamase FRET ratio, 16 h; activation: stronger effect = higher value
Method in brief: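 Agonist-mode quantitative HTS in HCT-116 cells carrying a p53-response-element beta-lactamase reporter; 16 h compound treatment at 37 C, then FRET substrate loading for 2 h at room temperature and fluorescence read.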

[16] = qHTS assay for small molecule activators of the nuclear factor-kappa B (NF-kB) signaling pathway (AID 651749; active = well fitted activation curve with a large enough effect in the signal ratio; the % refers to the signal ratio; note: series mostly up to about 77 µM; % of control where 0% means no effect); settings: NF-kB-bla ME-180 cells, beta-lactamase FRET ratio, 16 h; activation: stronger effect = higher value
Method in brief: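 Human ME-180 cervical cells with an NF-kB-bla construct; compounds added via 23 nL pin transfer, DMSO as vehicle; incubation 16 hr. Reporter activity measured by FRET disruption.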

[17] = qHTS assay for environmental chemicals that activate the Aryl hydrocarbon Receptor (AhR) signaling pathway (AID 651777; active = well fitted curve in the direction sought with a large enough effect; an effect the other way counts as inactive or inconclusive; note: % of control where 0% means no effect; nearly all actives have a fitted effect of over 15% in size); settings: 1A2-DRE human hepatoma cells, luciferase, 24 h; activation: stronger effect = higher value
Method in brief: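 Stable CYP1A2 promoter/DRE-luciferase human hepatoma line treated 24 hr; One-Glo luminescence, 30 min RT.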

[18] = target: Peroxisome proliferator-activated receptor alpha (Homo sapiens) (UniProt Q07869); assay: qHTS assay for small molecule agonists of the peroxisome proliferator-activated receptor alpha (PPARalpha) signaling pathway (AID 651778; active = well fitted curve in the direction sought with a large enough effect; an effect the other way counts as inactive or inconclusive; note: % of control where 0% means no effect); settings: PathHunter PPARalpha complementation, chemiluminescence, 6 h; max response: stronger effect = higher value
Sequence of Peroxisome proliferator-activated receptor alpha (Homo sapiens) (Q07869 whole entry, looked up): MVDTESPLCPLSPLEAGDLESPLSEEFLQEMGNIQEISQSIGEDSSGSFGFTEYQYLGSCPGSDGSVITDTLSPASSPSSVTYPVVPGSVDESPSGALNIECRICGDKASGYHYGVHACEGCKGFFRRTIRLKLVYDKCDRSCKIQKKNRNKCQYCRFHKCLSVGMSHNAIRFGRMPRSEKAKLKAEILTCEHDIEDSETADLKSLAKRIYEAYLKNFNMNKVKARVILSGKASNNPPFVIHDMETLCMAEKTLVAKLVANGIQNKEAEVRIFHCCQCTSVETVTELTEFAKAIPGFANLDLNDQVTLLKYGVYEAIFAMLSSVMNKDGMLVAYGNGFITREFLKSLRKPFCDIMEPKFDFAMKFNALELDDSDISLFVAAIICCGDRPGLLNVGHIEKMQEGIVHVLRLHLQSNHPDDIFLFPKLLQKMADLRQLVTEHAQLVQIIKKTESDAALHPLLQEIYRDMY
Method in brief: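 Cells plated at 2,000/well and held overnight at 37 C, 5% CO2, then compound added by pin tool for 6 hr; after PathHunter detection reagent and 60 min at room temperature, chemiluminescence from enzyme complementation was read.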

[19] = qHTS assay for small molecule agonists of the antioxidant response element (ARE) signaling pathway measured by Nrf2-dependant transcriptional activity (AID 720636; active = well fitted curve in the direction sought with a large enough effect in the repeat runs; an effect the other way counts as inactive or inconclusive;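 note: HepG2 cells with an ARE-driven luciferase reporter; % of control where 0% means no effect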)
Method in brief: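 Reporter gene assay, HepG2 ARE-luc: 16 hr compound, 37 C, 5% CO2; read-out luciferase luminescence.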

[20] = qHTS assay for small molecule agonists of the antioxidant response element (ARE) signaling pathway measured by Nrf2-dependant transcriptional activity - cell viability counter screen (AID 720653; active = well fitted curve in the direction sought with a large enough effect in the repeat runs; an effect the other way counts as inactive or inconclusive; note: % is set by controls: 0 for no effect and ±100 for the full control effect); settings: ARE-bla HepG2 viability, CellTiter-Glo ATP luminescence, 16 h; max response: stronger effect = lower value
Method in brief: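 ARE-bla HepG2 cells (2,000/well) rested 5 hrs at 37C/5% CO2, then exposed to compounds in DMSO for 16 hrs. Viability was read in the same wells as intracellular ATP by luminescence, 30 min at room temperature after reagent addition.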

[21] = qHTS assay for cell viability of HEK293 cells (AID 743288; active = well fitted curve in the direction sought with a large enough effect; an effect the other way counts as inactive or inconclusive; note: % is set by controls: 0 for no effect and ±100 for the full control effect; nearly all actives have a fitted effect of over 50% in size); settings: ATP luminescence (CellTiter-Glo), 18 h; max response: stronger effect = lower value
Method in brief: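 Quantitative high-throughput screen: compounds were pinned onto parental HEK293 cells (2,000 per well) after a minimum 5 h settling at 37 C, incubated 18 h at 37 C, and intracellular ATP measured by luciferase luminescence.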

[22] = qHTS assay for cell viability of the p53RE-bla HCT-116 cell line (AID 743292; active = well fitted curve in the direction sought with a large enough effect; an effect the other way counts as inactive or inconclusive; note: % is set by controls: 0 for no effect and ±100 for the full control effect; nearly all actives have a fitted effect of over 55% in size)
Method in brief: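 Readout: CellTiter-Glo luminescence after 30 min RT. Treatment: compounds in DMSO, 16 h, 37 C. Cells: CellSensor p53RE-bla HCT-116, 4,000/well, preincubated 5 h.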

[23] = target: Nuclear receptor subfamily 1 group I member 2 (Rattus norvegicus) (UniProt Q9R1A7); assay: qHTS assay for small molecule activators of the rat pregnane X receptor (rPXR) signaling pathway (AID 651751; call rule not given here; note: 0% is about no effect); settings: rPXR reporter cells, luciferase (One-Glo), 24 h
Sequence of Nuclear receptor subfamily 1 group I member 2 (Rattus norvegicus) (Q9R1A7 whole entry, looked up): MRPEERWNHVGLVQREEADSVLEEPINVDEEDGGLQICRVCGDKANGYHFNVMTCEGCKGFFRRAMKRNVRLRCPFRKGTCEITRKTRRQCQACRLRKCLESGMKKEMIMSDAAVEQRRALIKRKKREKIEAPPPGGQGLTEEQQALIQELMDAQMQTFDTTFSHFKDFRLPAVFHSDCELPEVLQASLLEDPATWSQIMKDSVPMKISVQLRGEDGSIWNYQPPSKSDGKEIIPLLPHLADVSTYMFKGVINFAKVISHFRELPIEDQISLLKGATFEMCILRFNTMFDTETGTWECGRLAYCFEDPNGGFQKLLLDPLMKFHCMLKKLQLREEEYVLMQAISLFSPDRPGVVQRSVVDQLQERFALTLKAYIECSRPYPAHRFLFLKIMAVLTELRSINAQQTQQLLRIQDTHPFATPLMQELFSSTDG

[24] = qHTS assay for small molecule activators of the human pregnane X receptor (PXR) signaling pathway (AID 720659; call rule not given here; note: 0% is about no effect)
[25] = target: Peroxisome proliferator-activated receptor gamma (Homo sapiens) (UniProt P37231); assay: qHTS assay for small molecule antagonists of peroxisome proliferator-activated receptor gamma signaling (AID 588537; active = well fitted inhibition curve with a large enough effect in the signal ratio, with a control signal flat, not every such curve was filed as active; the % refers to the signal ratio;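 note: reporter cells co-stimulated with 50 nM rosiglitazone agonist during compound treatment; % of control where 0% means no effect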)
Method in brief: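 Compounds are tested as concentration series for inhibition of rosiglitazone-driven (50 nM) reporter expression in GeneBLAzer PPAR-gamma-UAS-bla HEK293 cells. After 16 h at 37 C, CCF4 substrate is added for 2 h at room temperature and blue/green fluorescence is measured.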

[26] = target: Voltage-gated inwardly rectifying potassium channel KCNH2 (Homo sapiens) (UniProt Q12809); assay: qHTS Assay for Small Molecule Inhibitors of the Human hERG Channel Activity (AID 588834; active = well fitted curve in the direction sought with a large enough effect; an effect the other way counts as inactive or inconclusive;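 note: U2OS cells transduced with hERG by BacMam; top concentration of the series differs between compounds; % is set by controls: 0 for no effect and ±100 for the full control effect; lower thallium flux fluorescence means stronger hERG block; nearly all actives have a fitted effect of over 50% in size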)
Sequence of Voltage-gated inwardly rectifying potassium channel KCNH2 (Homo sapiens) (Q12809 whole entry, looked up): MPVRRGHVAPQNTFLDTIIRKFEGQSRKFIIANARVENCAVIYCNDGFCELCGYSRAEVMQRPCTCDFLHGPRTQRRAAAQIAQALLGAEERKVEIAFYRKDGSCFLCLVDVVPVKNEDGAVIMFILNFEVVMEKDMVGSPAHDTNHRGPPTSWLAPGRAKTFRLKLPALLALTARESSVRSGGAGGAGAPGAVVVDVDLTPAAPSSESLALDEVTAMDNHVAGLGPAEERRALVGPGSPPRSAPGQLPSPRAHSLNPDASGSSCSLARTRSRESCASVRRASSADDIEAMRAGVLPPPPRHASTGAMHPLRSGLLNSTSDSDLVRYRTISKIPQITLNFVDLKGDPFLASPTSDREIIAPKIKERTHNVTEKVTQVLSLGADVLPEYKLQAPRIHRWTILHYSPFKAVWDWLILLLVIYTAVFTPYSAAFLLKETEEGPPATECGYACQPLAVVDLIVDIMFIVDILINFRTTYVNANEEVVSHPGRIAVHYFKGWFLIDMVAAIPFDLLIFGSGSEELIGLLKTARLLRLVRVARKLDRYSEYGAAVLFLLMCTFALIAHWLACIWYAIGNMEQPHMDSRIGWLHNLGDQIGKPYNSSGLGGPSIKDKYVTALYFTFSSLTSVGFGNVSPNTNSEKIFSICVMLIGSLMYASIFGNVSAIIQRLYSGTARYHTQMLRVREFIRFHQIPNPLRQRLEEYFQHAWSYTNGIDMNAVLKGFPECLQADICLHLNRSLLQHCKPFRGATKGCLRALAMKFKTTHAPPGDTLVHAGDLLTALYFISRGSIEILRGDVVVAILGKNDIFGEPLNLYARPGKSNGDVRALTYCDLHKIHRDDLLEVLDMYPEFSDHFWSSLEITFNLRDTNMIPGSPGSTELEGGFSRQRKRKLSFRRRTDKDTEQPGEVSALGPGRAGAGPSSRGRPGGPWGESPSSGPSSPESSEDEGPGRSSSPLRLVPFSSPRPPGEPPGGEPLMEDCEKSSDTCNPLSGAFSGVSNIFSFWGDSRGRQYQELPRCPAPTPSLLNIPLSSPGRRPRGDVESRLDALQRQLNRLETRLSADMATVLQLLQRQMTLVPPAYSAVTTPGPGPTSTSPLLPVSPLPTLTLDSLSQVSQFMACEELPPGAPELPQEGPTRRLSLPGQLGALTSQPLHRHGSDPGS
Method in brief: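 Cells were infected with hERG-BacMam virus for 4 hrs at room temperature, grown overnight, then seeded at 2000/well. After dye loading and roughly 10 min compound treatment, thallium influx was triggered and fluorescence recorded.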

[27] = target: Luciferin 4-monooxygenase (Photinus pyralis) (UniProt P08659); assay: Biochemical firefly luciferase enzyme assay for NPC (AID 624030; active = well fitted curve in the direction sought with a large enough effect; an effect the other way counts as inactive or inconclusive; note: potency is the fitted concentration of half-maximal effect; nearly all actives have a fitted effect of over 70% in size)
Method in brief: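 Counter-screen for direct inhibition of the luciferase enzyme by approved-drug library compounds, run at 10 nM enzyme in 50 mM Tris acetate (final). Luminescence was read within 5 min of enzyme-buffer addition and normalized to PTC124 versus DMSO (0%).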

[28] = S16 Schwann cell PMP22 intronic element firefly luciferase assay (AID 624032; active = well fitted curve in the direction sought with a large enough effect; an effect the other way counts as inactive or inconclusive;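 note: series mostly up to about 58 µM; plate controls were DMSO for no effect and PTC124 positive control mean for full effect; nearly all actives have a fitted effect of over 30% in size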)
Method in brief: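 Rat S16 Schwann cells stably carrying a PMP22 intronic element-driven Fluc reporter were seeded overnight, then exposed to compounds for 24 h at 37 °C. Luminescence was normalized to PTC124 (positive control) and DMSO (0% activity).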

[29] = target: Nuclear receptor ROR-gamma (Homo sapiens) (UniProt P51449); assay: qHTS assay for small molecule antagonists of the retinoid-related orphan receptor gamma (ROR-gamma) signaling pathway (AID 651802; active = well fitted curve in the direction sought with a large enough effect; an effect the other way counts as inactive or inconclusive;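 note: CHO cells with doxycycline-induced ROR-gamma expression; series mostly up to about 92 µM; % is set by controls: 0 for no effect and ±100 for the full control effect; nearly all actives have a fitted effect of over 60% in size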)
Method in brief: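 Steps: cells dispensed; compound or DMSO transferred by pin tool; doxycycline added to induce the ROR response element-driven luciferase; plates held 16hr at 37C; ONE-Glo added and luminescence measured.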

Cc1ccc([N+](=O)[O-])cc1N
inactive: Potency [1] | outcome [2]
33.5 µM (active) and inactive: Potency [3]

CC(=NC#N)N(C)Cc1ccc(Cl)nc1
24.8%: max response [4]
-1.69%: max response [9]
inactive: outcome [2] | Potency [5] | Potency [6] | Potency [7] | outcome [8] | Potency [10] | Potency [11] | max response [13] -19.1% | activity change % (negative = inhibition) [14] -1.79% | Potency [3] | activation [15] -5.43% | activation [16] -0.278% | activation [17] 0.519% | max response [18] -1.88% | Potency [19] | max response [20] -5.31% | max response [21] -11.8% | Potency [22] | max response [23] 2.55% | outcome [24]
-1.52%: max response [12]

CCC(C)(CC)c1cc(NC(=O)c2c(OC)cccc2OC)on1
5.81%: max response [12]
inactive: outcome [2] | Potency [5] | Potency [6] | Potency [25] | Potency [7] | outcome [8] | Potency [10] | Potency [11] | max response [13] -17.5% | activity change % (negative = inhibition) [14] 0.364% | activation [16] -0.691% | activation [17] 0.26% | max response [18] -1.49% | Potency [19] | max response [20] 10.3% | max response [21] -25.2% | Potency [22]
12.1%: max response [9]
7.62%: max response [4]

Nc1nccs1
inactive: outcome [2]

OCCC(F)(F)C(F)(F)C(F)(F)C(F)(F)C(F)(F)C(F)(F)C(F)(F)C(F)(F)F
inactive: outcome [2]

O=[N+]([O-])c1ccc(F)cc1F
inactive: outcome [2]

CC1=CC(=O)NS(=O)(=O)O1
inactive: outcome [2]

Cc1cc(Cl)ccc1N=CN(C)C
inactive: outcome [2] | Potency [25] | Potency [7] | outcome [8] | Potency [10] | Potency [3] | activation [15] 0.7% | activation [17] 1.22% | max response [18] -0.583% | Potency [19] | max response [20] -12.3% | Potency [22] | max response [23] 1.62% | outcome [24]
-2.15%: max response [9]
-3.88%: max response [12]

[CH3][Sn]([CH3])([Cl])[Cl]
inactive: outcome [2] | Potency [5] | Potency [6] | Potency [25] | Potency [7] | outcome [8] | Potency [10] | Potency [11] | max response [13] -24.3% | activity change % (negative = inhibition) [14] 0.969% | activation [16] 0.645% | activation [17] -0.285% | max response [18] -1.2% | Potency [19] | max response [20] 3.28% | max response [21] -9.37% | Potency [22] | max response [23] -0.47% | outcome [24]
-7.56%: max response [9]
-2.31%: max response [12]
1.89%: max response [4]

[O-][N+](=Nc1ccccc1)c1ccccc1
inactive: outcome [2] | Potency [26] | Potency [28] | Potency [29]
active: Potency [27] 12.8 µM | Potency [3] 37.6 µM

O=C1c2ccccc2C(=O)N1SC(Cl)(Cl)Cl
inactive: outcome [8] | activation [16] 3.09% | activation [17] -3.47% | max response [18] 9.12% | outcome [24]

Source: PubChem BioAssay (NCATS)
